# How the values were obtained:
# [1] = target: Tyrosine-protein kinase SYK (Homo sapiens) (UniProt P43405); conditions: at 10 µM
# [2] = target: T1, Mitogen-activated protein kinase kinase kinase 7 (Homo sapiens) (UniProt O43318); conditions: at 1 µM
# T1 sequence (whole entry): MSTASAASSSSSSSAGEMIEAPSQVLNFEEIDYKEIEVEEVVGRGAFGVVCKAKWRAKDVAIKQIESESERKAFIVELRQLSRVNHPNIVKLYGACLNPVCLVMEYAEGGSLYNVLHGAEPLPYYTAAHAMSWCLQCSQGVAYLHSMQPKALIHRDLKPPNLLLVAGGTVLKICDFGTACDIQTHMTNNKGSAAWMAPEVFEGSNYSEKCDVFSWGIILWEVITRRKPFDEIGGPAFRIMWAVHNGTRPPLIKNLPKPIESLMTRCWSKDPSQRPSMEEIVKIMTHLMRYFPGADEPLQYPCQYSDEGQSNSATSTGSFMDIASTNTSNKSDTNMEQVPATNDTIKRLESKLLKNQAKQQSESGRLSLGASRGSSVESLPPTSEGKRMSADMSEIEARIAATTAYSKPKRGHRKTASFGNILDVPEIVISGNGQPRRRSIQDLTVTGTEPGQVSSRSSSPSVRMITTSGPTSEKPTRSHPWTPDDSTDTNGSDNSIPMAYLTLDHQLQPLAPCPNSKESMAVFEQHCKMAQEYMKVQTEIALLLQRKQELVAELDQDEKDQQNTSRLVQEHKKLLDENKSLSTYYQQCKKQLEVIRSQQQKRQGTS
# [3] = target: T1, Mitogen-activated protein kinase kinase kinase 7 (Homo sapiens); conditions: at 10 µM
# [4] = target: T2, Serine/threonine-protein kinase TAO1 (Homo sapiens) (UniProt Q7L7X3); conditions: at 10 µM
# T2 sequence (whole entry): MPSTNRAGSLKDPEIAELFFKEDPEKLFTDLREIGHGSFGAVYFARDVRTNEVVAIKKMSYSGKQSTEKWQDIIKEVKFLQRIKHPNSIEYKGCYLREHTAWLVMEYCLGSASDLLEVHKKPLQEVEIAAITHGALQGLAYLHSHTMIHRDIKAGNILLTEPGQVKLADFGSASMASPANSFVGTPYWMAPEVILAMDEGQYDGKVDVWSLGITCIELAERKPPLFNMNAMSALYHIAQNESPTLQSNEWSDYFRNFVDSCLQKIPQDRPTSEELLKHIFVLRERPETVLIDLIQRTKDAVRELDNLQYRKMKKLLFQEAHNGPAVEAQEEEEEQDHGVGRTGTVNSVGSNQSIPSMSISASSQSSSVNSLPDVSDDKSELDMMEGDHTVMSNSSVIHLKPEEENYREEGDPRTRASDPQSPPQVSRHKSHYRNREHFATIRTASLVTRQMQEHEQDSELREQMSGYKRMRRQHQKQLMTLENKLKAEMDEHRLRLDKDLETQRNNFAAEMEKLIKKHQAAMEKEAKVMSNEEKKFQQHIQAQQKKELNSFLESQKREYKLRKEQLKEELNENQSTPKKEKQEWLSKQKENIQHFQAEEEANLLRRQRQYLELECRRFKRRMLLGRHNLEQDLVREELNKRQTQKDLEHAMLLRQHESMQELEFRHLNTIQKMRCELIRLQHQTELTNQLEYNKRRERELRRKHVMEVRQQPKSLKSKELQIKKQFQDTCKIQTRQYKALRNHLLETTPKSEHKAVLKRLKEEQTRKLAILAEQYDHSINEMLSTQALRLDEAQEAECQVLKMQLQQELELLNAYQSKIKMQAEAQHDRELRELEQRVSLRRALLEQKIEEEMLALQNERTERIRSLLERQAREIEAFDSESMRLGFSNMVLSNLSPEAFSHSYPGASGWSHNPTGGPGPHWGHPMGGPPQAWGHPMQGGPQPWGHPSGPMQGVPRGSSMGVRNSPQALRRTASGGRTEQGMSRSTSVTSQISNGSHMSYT
# [5] = target: T3, Serine/threonine-protein kinase TAO2 (Homo sapiens) (UniProt Q9UL54); conditions: at 1 µM
# T3 sequence (whole entry): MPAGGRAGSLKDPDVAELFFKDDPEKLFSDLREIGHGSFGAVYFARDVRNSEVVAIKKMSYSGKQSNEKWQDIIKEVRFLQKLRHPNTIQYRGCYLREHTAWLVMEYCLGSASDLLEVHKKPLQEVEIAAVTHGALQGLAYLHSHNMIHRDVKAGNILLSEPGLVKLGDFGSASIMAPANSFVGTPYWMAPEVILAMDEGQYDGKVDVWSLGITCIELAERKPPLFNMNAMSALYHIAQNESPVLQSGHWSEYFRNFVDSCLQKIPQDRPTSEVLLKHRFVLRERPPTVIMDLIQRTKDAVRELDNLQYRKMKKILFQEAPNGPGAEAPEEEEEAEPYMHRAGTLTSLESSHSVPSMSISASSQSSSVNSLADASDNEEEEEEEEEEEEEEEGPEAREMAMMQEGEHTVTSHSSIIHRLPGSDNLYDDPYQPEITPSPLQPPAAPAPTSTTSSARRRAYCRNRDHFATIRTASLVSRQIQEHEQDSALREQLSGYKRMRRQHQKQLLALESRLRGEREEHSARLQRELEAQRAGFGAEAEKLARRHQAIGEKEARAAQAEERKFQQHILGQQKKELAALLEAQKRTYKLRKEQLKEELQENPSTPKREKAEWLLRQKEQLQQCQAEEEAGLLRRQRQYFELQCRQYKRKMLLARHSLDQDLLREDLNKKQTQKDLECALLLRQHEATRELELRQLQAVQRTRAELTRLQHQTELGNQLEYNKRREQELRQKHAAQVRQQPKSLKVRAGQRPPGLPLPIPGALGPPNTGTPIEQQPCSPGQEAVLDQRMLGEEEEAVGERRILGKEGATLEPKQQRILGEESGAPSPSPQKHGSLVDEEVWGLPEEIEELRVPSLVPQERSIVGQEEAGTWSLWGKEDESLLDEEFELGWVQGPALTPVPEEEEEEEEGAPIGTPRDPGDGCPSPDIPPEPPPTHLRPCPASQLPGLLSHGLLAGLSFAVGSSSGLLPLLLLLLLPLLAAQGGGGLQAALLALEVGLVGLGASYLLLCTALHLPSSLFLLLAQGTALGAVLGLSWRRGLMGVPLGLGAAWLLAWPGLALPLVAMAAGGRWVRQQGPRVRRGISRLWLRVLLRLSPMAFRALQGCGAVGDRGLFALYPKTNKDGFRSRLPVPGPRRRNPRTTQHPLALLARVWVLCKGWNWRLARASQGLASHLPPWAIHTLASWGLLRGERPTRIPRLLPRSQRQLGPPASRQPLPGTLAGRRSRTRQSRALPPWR
# [6] = target: T3, Serine/threonine-protein kinase TAO2 (Homo sapiens); conditions: at 10 µM
# [7] = target: T4, Serine/threonine-protein kinase TAO3 (Homo sapiens) (UniProt Q9H2K8); conditions: at 1 µM
# T4 sequence (whole entry): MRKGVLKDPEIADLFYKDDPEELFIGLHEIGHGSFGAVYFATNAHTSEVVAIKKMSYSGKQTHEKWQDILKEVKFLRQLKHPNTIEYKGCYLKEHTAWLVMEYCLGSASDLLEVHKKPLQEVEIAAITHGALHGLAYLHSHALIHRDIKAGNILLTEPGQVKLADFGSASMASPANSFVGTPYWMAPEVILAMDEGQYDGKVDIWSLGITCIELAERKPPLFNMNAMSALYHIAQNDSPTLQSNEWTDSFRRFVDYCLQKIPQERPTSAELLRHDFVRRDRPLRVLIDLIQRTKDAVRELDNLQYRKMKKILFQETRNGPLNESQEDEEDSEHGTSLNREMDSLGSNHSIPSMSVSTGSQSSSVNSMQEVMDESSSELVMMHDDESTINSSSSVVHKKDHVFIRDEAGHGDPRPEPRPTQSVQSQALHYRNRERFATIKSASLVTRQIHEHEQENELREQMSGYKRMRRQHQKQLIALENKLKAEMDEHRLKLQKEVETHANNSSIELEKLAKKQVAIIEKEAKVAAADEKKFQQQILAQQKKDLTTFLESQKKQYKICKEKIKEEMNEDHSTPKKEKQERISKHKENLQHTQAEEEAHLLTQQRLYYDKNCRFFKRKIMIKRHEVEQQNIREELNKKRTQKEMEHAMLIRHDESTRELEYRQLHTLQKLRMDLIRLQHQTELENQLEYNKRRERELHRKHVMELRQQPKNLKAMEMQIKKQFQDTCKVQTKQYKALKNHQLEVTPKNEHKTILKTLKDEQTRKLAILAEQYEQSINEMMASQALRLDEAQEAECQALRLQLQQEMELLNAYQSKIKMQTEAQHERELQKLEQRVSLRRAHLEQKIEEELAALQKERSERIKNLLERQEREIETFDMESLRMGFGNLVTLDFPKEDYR
# [8] = target: T4, Serine/threonine-protein kinase TAO3 (Homo sapiens); conditions: at 10 µM
# [9] = target: T5, Serine/threonine-protein kinase TBK1 (Homo sapiens) (UniProt Q9UHD2); conditions: at 1 µM
# T5 sequence (whole entry): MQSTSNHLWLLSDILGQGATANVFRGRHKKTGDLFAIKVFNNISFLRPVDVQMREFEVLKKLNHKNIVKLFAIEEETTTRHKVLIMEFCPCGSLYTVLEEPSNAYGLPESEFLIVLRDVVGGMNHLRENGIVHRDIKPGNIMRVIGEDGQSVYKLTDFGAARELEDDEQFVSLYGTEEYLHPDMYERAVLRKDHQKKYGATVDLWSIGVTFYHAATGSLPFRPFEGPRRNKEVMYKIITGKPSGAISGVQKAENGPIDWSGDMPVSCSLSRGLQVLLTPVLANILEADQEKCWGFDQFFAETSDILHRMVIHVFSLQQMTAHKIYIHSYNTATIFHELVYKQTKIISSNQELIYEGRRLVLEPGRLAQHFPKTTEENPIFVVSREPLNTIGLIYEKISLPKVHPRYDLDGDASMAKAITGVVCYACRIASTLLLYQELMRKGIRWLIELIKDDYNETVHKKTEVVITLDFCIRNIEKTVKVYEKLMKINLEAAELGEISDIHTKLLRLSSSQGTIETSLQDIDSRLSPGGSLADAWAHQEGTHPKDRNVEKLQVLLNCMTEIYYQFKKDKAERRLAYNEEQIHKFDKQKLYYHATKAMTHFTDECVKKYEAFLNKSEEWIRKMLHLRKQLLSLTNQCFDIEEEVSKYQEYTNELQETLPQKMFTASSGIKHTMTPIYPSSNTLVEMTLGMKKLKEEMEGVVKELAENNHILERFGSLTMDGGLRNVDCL
# [10] = target: T5, Serine/threonine-protein kinase TBK1 (Homo sapiens); conditions: at 10 µM
# [11] = target: T6, TGF-beta receptor type-1 (Homo sapiens) (UniProt P36897); conditions: at 1 µM
# T6 sequence (whole entry): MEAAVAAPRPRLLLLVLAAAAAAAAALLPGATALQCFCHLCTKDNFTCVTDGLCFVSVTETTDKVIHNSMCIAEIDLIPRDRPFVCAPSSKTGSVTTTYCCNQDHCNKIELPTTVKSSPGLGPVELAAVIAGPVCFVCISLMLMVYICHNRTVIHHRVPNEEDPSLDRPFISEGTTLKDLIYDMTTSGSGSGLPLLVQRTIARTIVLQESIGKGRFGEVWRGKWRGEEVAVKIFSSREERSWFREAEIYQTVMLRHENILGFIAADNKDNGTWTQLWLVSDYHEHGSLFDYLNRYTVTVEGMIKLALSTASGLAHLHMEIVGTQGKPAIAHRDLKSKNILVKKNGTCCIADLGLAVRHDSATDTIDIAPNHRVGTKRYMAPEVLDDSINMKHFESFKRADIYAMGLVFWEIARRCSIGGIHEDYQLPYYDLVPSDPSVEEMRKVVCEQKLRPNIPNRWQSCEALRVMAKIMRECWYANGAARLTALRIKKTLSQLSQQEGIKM
# [12] = target: T6, TGF-beta receptor type-1 (Homo sapiens); conditions: at 10 µM
# [13] = target: Insulin-like growth factor 1 receptor (Homo sapiens) (UniProt P08069); conditions: at 10 µM
# [14] = target: T7, Inhibitor of nuclear factor kappa-B kinase subunit beta (Homo sapiens) (UniProt O14920); conditions: at 1 µM
# T7 sequence (whole entry): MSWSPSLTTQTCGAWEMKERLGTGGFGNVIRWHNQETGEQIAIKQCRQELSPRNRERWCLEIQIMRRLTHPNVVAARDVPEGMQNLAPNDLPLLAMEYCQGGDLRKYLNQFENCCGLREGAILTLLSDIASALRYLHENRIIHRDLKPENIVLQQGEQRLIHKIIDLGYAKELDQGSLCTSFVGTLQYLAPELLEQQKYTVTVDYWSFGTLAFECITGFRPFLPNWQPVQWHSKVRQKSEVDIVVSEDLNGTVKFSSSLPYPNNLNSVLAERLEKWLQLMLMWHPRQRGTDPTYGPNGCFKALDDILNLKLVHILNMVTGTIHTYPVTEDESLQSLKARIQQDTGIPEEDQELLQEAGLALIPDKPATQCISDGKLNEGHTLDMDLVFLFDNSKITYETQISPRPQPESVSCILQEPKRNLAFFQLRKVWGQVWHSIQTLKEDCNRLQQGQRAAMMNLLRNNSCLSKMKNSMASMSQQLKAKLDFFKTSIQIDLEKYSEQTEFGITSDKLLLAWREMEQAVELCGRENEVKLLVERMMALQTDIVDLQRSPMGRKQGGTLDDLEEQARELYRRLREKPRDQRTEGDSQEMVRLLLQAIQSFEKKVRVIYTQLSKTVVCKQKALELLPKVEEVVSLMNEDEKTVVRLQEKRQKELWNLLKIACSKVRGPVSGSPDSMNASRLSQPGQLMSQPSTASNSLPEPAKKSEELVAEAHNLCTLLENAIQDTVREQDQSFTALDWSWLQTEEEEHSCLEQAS
# [15] = target: T7, Inhibitor of nuclear factor kappa-B kinase subunit beta (Homo sapiens); conditions: at 10 µM
# Sequence of Insulin-like growth factor 1 receptor (Homo sapiens) (P08069 31-736 limits assumed): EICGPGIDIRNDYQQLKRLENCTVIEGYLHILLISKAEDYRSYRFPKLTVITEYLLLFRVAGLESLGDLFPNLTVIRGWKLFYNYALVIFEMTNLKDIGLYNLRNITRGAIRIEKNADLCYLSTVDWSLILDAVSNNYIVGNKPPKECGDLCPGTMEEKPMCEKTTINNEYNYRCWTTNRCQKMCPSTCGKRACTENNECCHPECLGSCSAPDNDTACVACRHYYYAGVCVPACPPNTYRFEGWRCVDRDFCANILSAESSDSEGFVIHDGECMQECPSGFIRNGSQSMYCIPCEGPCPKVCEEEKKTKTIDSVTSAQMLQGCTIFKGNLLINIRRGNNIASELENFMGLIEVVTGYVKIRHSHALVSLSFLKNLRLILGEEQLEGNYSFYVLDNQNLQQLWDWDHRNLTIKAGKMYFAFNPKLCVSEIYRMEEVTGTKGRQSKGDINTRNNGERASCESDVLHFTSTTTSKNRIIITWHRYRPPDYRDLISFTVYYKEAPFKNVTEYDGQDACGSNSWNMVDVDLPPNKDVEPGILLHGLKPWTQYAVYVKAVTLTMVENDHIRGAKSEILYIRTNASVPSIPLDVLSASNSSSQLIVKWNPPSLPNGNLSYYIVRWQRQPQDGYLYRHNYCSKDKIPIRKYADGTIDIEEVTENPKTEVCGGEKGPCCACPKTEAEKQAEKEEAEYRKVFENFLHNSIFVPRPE
# Sequence of Insulin-like growth factor 1 receptor (Homo sapiens) (P08069 741-1367 limits assumed): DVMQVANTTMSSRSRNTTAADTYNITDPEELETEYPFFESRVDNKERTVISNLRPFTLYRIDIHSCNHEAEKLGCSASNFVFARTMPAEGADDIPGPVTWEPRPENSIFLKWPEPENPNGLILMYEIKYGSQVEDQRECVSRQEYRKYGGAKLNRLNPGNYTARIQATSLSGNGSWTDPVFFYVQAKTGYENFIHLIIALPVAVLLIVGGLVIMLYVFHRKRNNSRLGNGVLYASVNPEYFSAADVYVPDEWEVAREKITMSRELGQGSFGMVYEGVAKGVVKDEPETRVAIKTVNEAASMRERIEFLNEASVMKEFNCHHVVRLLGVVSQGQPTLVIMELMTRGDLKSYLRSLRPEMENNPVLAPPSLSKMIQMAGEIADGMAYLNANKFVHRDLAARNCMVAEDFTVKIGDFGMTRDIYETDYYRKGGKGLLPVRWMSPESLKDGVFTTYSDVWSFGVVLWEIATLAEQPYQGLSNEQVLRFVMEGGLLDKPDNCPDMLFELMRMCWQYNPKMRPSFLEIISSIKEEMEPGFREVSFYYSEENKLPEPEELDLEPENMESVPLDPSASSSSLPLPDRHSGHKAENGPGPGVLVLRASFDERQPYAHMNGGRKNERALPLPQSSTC
smiles,measurement,setting,value
O=c1cc(N2CCNCC2)oc2c(-c3ccccc3)cccc12,residual activity,[1],92%
same,residual activity,[2],95%
same,residual activity,[3],83%
same,residual activity,[4],85%
same,residual activity,[5],105%
same,residual activity,[6],96%
same,residual activity,[7],98%
same,residual activity,[8],92%
same,residual activity,[9],72%
same,residual activity,[10],54%
same,residual activity,[11],91%
same,residual activity,[12],85%
same,residual activity,[13],97%
same,residual activity,[14],99%
same,residual activity,[15],82%

# From ChEMBL document CHEMBL2218924, “A broad activity screen in support of a chemogenomic map for kinase signalling research and drug discovery” (Biochem J, 2013)
